{"source": "PubChem BioAssay AID1347165", "about": "(National Center for Advancing Translational Sciences (NCATS), 2019)", "note": "The campaign covered roughly 220,000 compounds. About 5,700 (2.6%) were called active. Inconclusive results (about 18%) are left out. Many of the other results were omitted from the sample, so actives are more common in it than they were. A number with no mark means an inactive call. Calls come from the whole dose curve; as a rule, active = well fitted inhibition curve with a large enough effect; inconclusive = small, poorly fitted or top-dose-only effect; inactive = no such curve, though single readings can be large or run the other way. Potency is the fitted concentration of half-maximal effect."}
{"biological_target": "Lysine-specific demethylase 5B (Homo sapiens) (UniProt Q9UGL1)", "sequence (Q9UGL1 whole entry, looked up)": "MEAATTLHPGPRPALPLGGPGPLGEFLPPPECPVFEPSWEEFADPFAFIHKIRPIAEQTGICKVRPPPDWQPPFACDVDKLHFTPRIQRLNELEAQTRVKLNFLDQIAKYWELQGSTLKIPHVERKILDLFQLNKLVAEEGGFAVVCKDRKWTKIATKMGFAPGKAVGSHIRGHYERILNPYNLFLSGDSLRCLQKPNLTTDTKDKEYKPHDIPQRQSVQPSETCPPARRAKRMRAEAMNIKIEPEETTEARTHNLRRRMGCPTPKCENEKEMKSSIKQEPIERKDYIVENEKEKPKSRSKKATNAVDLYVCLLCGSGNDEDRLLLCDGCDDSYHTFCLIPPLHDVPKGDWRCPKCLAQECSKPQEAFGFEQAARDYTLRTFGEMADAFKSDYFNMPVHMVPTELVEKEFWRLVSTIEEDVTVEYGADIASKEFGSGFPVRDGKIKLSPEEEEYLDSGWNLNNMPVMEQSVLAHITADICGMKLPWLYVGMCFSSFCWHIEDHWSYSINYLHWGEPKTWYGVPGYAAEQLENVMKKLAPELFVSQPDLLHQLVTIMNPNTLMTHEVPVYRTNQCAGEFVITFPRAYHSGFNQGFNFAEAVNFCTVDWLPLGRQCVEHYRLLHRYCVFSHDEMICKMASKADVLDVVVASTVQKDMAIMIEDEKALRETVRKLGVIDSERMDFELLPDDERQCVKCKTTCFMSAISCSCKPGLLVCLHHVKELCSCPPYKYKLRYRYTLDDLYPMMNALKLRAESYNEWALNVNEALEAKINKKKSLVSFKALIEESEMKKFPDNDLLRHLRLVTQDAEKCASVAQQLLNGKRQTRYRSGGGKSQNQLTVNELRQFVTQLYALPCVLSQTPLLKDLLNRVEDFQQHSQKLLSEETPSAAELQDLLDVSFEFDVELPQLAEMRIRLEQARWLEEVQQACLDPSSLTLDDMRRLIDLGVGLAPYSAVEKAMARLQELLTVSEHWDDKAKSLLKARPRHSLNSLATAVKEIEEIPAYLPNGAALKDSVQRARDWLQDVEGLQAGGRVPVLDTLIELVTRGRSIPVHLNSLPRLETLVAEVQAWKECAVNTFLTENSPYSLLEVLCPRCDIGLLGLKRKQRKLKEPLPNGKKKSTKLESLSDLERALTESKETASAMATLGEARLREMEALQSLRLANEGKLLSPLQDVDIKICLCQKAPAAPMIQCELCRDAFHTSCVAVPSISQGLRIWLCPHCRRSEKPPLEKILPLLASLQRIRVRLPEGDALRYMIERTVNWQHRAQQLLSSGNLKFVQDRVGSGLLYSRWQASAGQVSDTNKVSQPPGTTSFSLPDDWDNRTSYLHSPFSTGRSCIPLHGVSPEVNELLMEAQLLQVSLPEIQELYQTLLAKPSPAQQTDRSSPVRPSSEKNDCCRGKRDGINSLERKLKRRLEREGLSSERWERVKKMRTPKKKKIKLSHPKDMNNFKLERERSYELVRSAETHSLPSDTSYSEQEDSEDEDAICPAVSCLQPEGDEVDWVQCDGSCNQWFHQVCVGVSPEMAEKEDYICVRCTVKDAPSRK", "test": "Primary screen for KDM5B Histone Demethylases FDH-coupled qHTS; note: nearly all actives have a fitted effect of over 70% in size; for activity change, negative = inhibition: 0% is about no effect", "conditions": "FDH-coupled NADH fluorescence (FDH is formaldehyde dehydrogenase); series mostly up to 57.7 µM; activity change, negative = inhibition: at the top concentration", "text": "Assay Submitter (PI): Qin Yan, Ph.D. (Yale University) and Xiaodong Cheng, Ph.D. (MD Anderson) This project was funded as part of the NCI NEXT Program and Chemical Biology Consortium (CBC) The histone demethylases, KDM5A and KDM5B catalyze the demethylation of lysine 4 on histone H3 (H3K4me3/2). They are overexpressed in a variety of cancers and have been implicated in cancer cell growth, metastasis, drug resistance, and tumor growth. KDM5A is amplified and overexpressed in breast and gastric cancer; and is translocated in leukemia. While KDM5B is highly expressed in human mammary tumors and breast cancer cell lines, but not in normal adult breast tissue. Moreover, knockdown of KDM5B leads to upregulation of tumor suppressor genes, including BRCA1. The goal of this project is to employ qHTS to identify selective small molecule inhibitors of KDM5A/B demethylase activity to better understand the role of KDM5 in cancer and to develop novel therapies. We employed an FDH-coupled assay previously reported by Sakurai et al. to monitor in vitro KDM5 demethylase activity. Compounds showing dose response inhibition are re-acquired, validated, and tested for non-specific interference with the formaldehyde dehydrogenase (FDH) counterscreen. True inhibitors are validated using an AlphaLisa secondary screen, which employs an H3K4(me2-1)-specific antibody to monitor demethylation of a biotin-tagged H3K4(me3) peptide substrate. Inhibitors are profiled against KDM4A and KDM6A AlphaLisa counterscreens to determine level of demethylase specificity; and against the TruHits counterscreen to eliminate non-specific inhibitory activity on the AlphaLISA detection method. Selective inhibitors identified from the primary and secondary screening are tested in cells using immunofluorescence to monitor global H3K4 tri-methylation as a measure of KDM5A/B inhibition. Early Translation Branch (ETB) National Center for Advancing Translational Sciences (NCATS), Rockville, MD National Institute of Health (NIH), Bethesda, Maryland [1] Sakurai, M et al. A miniaturized screen for inhibitors of Jumonji histone demethylases. Mol Biosyst. 2010 Feb;6(2):357-64. doi: 10.1039/b912993f. Epub 2009 Oct 8.\nMaterials: 1536-well Black, solid bottom, medium binding assay plate is purchased from Greiner Bio-one. The enzymes (KDM5B) and substrate (H3K4me3/2) are provided by the principal investigators. The buffer for this assay is composed of 50mM HEPES at pH 7.5 with 0.01% Tween-20. FDH coupled Demethylase qHTS protocol: Three microliter enzyme mix (buffer + 200nM KDM5BDeltaAP final concentration) is dispensed into the assay plate using the BioRAPTR Flying Reagent Dispenser (FRD; […]). Compound (at various final concentration) and control solution is pin transferred to the assay plate using the Kalypsys 1536-pin tool apparatus. The assay plate is incubated for 10 min at room temperature followed by addition of 1uL substrate mix (buffer + 100uM ascorbic acid, 50uM ferrous ammonium sulfate, 12.5uM H3K4Me3, 25uM a-ketoglutarate, 0.25 mM NAD+, 0.25 U/mL formaldehyde dehydrogenase using the FRD yielding a total reaction volume of 4 uL. Initial fluorescence (Read1) is detected using the PerkinElmer ViewLux plate reader equipped with 340 nm excitation and 450 nm emission filters. The final fluorescence (Read2) signal is obtained after 30 min of room temperature incubation. Delta RFU is calculated (Read2 - Read1) and is used to generated dose response curves."}
{"smiles": "CCOC(=O)COn1c(=O)c(-c2ccc(OCC)cc2)[n+]([O-])c2ccccc21", "activity change, negative = inhibition": "-7.54%"}
{"smiles": "Cn1cc(CC(=O)N2CCCc3ncc(C(=O)N4CCCC[C@@H]4c4ccccc4)cc32)c2ccccc21", "activity change, negative = inhibition": "-17.3%"}
{"smiles": "COc1ccc(-c2nc(C(C)C)nc3c2CN(C(=O)c2ccccc2F)CC3)cc1", "activity change, negative = inhibition": "-13.2%"}
{"smiles": "O=C(Nc1cccc(C(F)(F)F)c1)O[C@@H]1CO[C@H]2[C@@H]1OC[C@@H]2Nc1nccc(-c2ccc3c(c2)OCO3)n1", "Potency": "31.6 µM (active)"}
{"smiles": "CCC1(C)CC(CC(=O)OC(C)CN(C)C)(c2ccccc2)CCO1", "note": "(configuration not stated)", "activity change, negative = inhibition": "32.5%"}
{"smiles": "NC(Cc1ccccc1)(Cc1ccccc1)C(=O)O", "activity change, negative = inhibition": "5.7%"}
{"smiles": "COCCOc1ccnc(-c2noc([C@@H]3CCCN3Cc3ccc(Cl)cc3)n2)c1", "activity change, negative = inhibition": "-11.4% [at 86.2 µM]"}
{"smiles": "O=C(Cc1cccc(Cl)c1)N1CCC2(CC1)CN[S+](=O)([O-])c1cccnc1O2", "Potency": "79.4 µM (active)"}
{"smiles": "COc1cccc(CN2CCN(C(=O)c3cnc4ccccn4c3=O)CC2=O)c1", "Potency": "28.2 µM (active)"}
{"smiles": "CC(=O)Nc1ccc(C2(C(=O)NCCCN3CCOCC3)CCCCC2)cc1", "activity change, negative = inhibition": "-14.7%"}
{"smiles": "N#Cc1cccc(NC(=O)CSc2ccccc2C(=O)Nc2ccc3c(c2)OCCCO3)c1", "activity change, negative = inhibition": "-0.157%"}
{"smiles": "COc1ccc2[nH]c3c(c2c1)CCNC31CCN(C(=O)c2ccccc2)CC1", "activity change, negative = inhibition": "-16.7%"}
{"smiles": "CN(c1ccccc1)c1cc(=O)c2ccnc(-c3ccc(CO)cc3)c2o1", "activity change, negative = inhibition": "-32.9% [at 86.2 µM]"}
{"smiles": "Cc1ccc2c(C(=O)O)cc(NC(=O)C(C)C)cc2n1", "Potency": "20 µM (active)"}
{"smiles": "CSc1ccc(CNC23CC4CC(C)(CC(C)(C4)C2)C3)cc1", "activity change, negative = inhibition": "16.9%"}
{"smiles": "Cc1ccc(C2(O)CCN(c3nccc(CCC(F)(F)F)n3)CC2)nc1", "Potency": "22.4 µM (active)"}
{"smiles": "COc1ccc(NC(=O)C2CCCN(Cc3nc(-c4ccc(OC)c(OC)c4)no3)C2)cc1OC", "note": "(configuration not stated)", "activity change, negative = inhibition": "13.9%"}
{"smiles": "COc1ccc(-c2cc(N3CCCN(C(=O)c4ccc(OC)cc4C)CC3)n[nH]2)cc1", "activity change, negative = inhibition": "-18.9%"}
{"smiles": "Cc1ccc(S(=O)(=O)NCCC(=O)Nc2cccc(S(N)(=O)=O)c2)cc1C", "activity change, negative = inhibition": "31.2%"}
{"smiles": "Cc1c(-c2ccccc2)nc2ccccc2c1C(=O)OCC(N)=O", "activity change, negative = inhibition": "-1.96%"}
{"smiles": "O=C(c1ccoc1)N1CCC(Oc2ncccc2C(=O)N2CCOCC2)C1", "note": "(configuration not stated)", "activity change, negative = inhibition": "-12.4%"}
{"smiles": "COC(=O)[C@@H]1Cc2c([nH]c3ccccc23)[C@H]2C[C@H](NCCNC(C)=O)C[C@@H](c3ccc(C)cc3)N21", "Potency": "17.8 µM (active)"}
{"smiles": "CCC(C(=O)NCCn1ccn2nc(-c3ccc(F)cc3)cc2c1=O)c1ccccc1", "note": "(configuration not stated)", "activity change, negative = inhibition": "-11.3%"}
{"smiles": "COc1cccc(CN2CCOC3CCN(C(=O)c4cccnc4)CC3C2=O)c1", "note": "(configuration not stated)", "activity change, negative = inhibition": "-15.9% [at 86.2 µM]"}
{"smiles": "O=C(NCCc1noc(-c2ccccc2)n1)C1CC1", "activity change, negative = inhibition": "24%"}
{"smiles": "CCC(C)NC(=O)c1ccc(NC(=O)CC2SC(N3CCCCC3)=NC2=O)cc1", "note": "(configuration not stated)", "activity change, negative = inhibition": "18.7%"}
{"smiles": "CCCN1C(=O)Cc2cc(C(=O)NC3CC3)ccc21", "activity change, negative = inhibition": "9.76%"}
{"smiles": "COc1ccc(-c2noc([C@@H]3CCCN3C(=O)CCCc3ccccc3)n2)cc1OC", "activity change, negative = inhibition": "-13.2%"}
{"smiles": "Cc1ccc(C)c2c(=O)cc(CN3CCN(CCn4cncn4)CC3)[nH]c12", "Potency": "25.1 µM (active)"}
{"smiles": "O=C(Nc1ccc(C(=O)N2CCOCC2)cc1)Nc1cccc(C(F)(F)F)c1", "activity change, negative = inhibition": "31.3%"}
{"smiles": "Cc1ccc2cc(C(=O)NCc3ccc(N4CCCC4)nc3)c(C)nc2c1", "activity change, negative = inhibition": "-7.88%"}
{"smiles": "CC(C)NC(=O)Nc1cccc(C(=O)Nc2cccc(Cl)c2)c1", "activity change, negative = inhibition": "-1.45%"}
{"smiles": "O=C(CSc1ncnc2sc3c(c12)CCCC3)Nc1ccc(F)cc1", "activity change, negative = inhibition": "8.22%"}
{"smiles": "c1ccc(-c2nc(CN3CCCC3c3cccs3)co2)cc1", "note": "(configuration not stated)", "activity change, negative = inhibition": "-18.7%"}
{"smiles": "Cc1ccc(S(=O)(=O)N(C)Cc2ccccc2C(F)(F)F)cc1", "activity change, negative = inhibition": "3.72% [at 86.2 µM]"}
{"smiles": "CCOc1ccc(C(=O)N2CC(=O)Nc3ccc(C)cc3C2c2ccccc2)cc1", "note": "(configuration not stated)", "activity change, negative = inhibition": "14.9%"}
{"smiles": "COC(=O)CC1c2cc(OC)c(OC)cc2CCN1Cc1nc(CC(C)C)no1", "note": "(configuration not stated)", "activity change, negative = inhibition": "-7.43%"}
{"smiles": "COc1ccccc1C(=O)NCCC(=O)N(C)Cc1cccnc1", "activity change, negative = inhibition": "15.8%"}
{"smiles": "CC(C)C1=NOC2(CCN(C(=O)c3ccccc3F)C2)C1", "note": "(configuration not stated)", "activity change, negative = inhibition": "2.96% [at 149 µM]"}
{"smiles": "O=S(=O)(Oc1ccccc1C(=S)N1CCOCC1)c1ccc(Cl)cc1", "activity change, negative = inhibition": "-14.3%"}
{"smiles": "O=C(Cc1ccc(Cl)cc1)NCc1nnc2ccc(-c3ccc(F)cc3)nn12", "Potency": "25.1 µM (active)"}
{"smiles": "COc1ccc(C(=O)NCc2nnc3ccc(-c4ccc(C)cc4)nn23)cc1F", "Potency": "28.2 µM (active)"}
{"smiles": "O=C(NCc1ccc(Cl)nc1)c1c[nH]c2cccnc12", "activity change, negative = inhibition": "-18.6% [at 149 µM]"}
{"smiles": "CC(C)(C)c1ccc(OCC(=O)N2CCC(c3nc4ccccc4s3)CC2)cc1", "activity change, negative = inhibition": "10.7% [at 11.5 µM]"}
{"smiles": "CN(C)C(=O)c1nc(-c2ccc(Cl)cc2Cl)c2cnccn12", "Potency": "100 µM (active)"}
{"smiles": "COc1ccc(-c2[nH]nc3ncc(-c4ccccc4)nc23)c(C)c1", "activity change, negative = inhibition": "-17.3% [at 86.2 µM]"}
{"smiles": "CCOc1ccc(-c2cc3c(=O)n(CC(=O)NCc4ccc(OC)cc4)ccn3n2)cc1", "activity change, negative = inhibition": "-6.91%"}
{"smiles": "CN(C)C(=O)c1cc(-c2cccc(C(F)(F)F)c2)c2nncn2n1", "Potency": "100 µM (active)"}
{"smiles": "CSc1ccc(CNC(=O)c2cc3c(s2)CCCC3)cc1", "activity change, negative = inhibition": "-23.3%"}
{"smiles": "O=C(NC1CCN(c2cc(-c3ccc(Cl)cc3)[nH]n2)C1)c1c[nH]c2ccccc12", "note": "(configuration not stated)", "Potency": "11.2 µM (active)"}
{"smiles": "N#CCCN1CCN(C(=O)c2cn3ccnc(-c4ccccc4)c3n2)CC1", "activity change, negative = inhibition": "-13.1%"}
{"smiles": "CCN1CCN(C(c2ccccc2)c2c(O)cc(C)n(CC)c2=O)CC1", "note": "(configuration not stated)", "activity change, negative = inhibition": "4.49%"}
